Experimental findings from the supplement of paper PMC4723716 are described below.

In all, about 3,600 compounds were measured (“viability index relative to DMSO control”: median about 0.81, lowest 2% from about 0.13 on). The list comes from a sample in which the lowest values are over-represented; it also holds similar structures and randomly drawn compounds.
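Further: Saponin-lysis sexual stage assay in serum-free medium: MitoTracker Red CMXRos staining plus saponin, high-content imaging, particle count per well divided by plate mean of DMSO wells.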

This test has as its system Plasmodium falciparum NF54 stage V gametocytes. The test can be described thus: viability index relative to DMSO control (fraction); higher = less gametocyte killing. Particulars: 1.25 µM, incubation time: 72 h.
As for `CC(=O)N(C1=C(N2CCOCC2)C(=O)c2ccccc2C1=O)c1ccc(I)cc1`, the viability index worked out at 0.14.

The compound `CCN(CC)c1ccc(C=C(C#N)c2nc3ccccc3[nH]2)o1` had a viability index of 0.609.

In turn, `Cc1cc(I)ccc1N1C(=O)C2C3c4ccccc4C(CO)(c4ccccc43)C2C1=O` (stereo unspecified) returned a viability index of 1.06.

With `O=[N+]([O-])c1ccc2nc(Nc3ccc(Cl)c(Cl)c3)c(Nc3ccc(Cl)c(Cl)c3)nc2c1`, the viability index stood at 0.0962.

Take `CCOC(=O)C1=C(C)N(CCNc2ncc(C(F)(F)F)cc2Cl)C(=O)CC1`: the viability index amounted to 1.04.

As to `O=C(c1ccc([N+](=O)[O-])cc1)c1ccc(Cl)c(Cl)c1`, the viability index was 0.574.

In the case of `CC[n+]1c(SC)ccc2cc(OC)ccc21`, the viability index is 0.681.

Regarding `O=C(Nc1ccc2oc(-c3ccc(I)cc3)nc2c1)c1ccc([N+](=O)[O-])o1`, the viability index came to 0.0302.

For the compound `CCOC(=O)c1sc(Nc2c(Cl)cc(S(N)(=O)=O)cc2Cl)nc1C`, the viability index worked out at 0.886.

`COc1ccc(NC(=O)c2cnn(-c3ccccc3)c2NC(=O)c2ccco2)cc1` came in with a viability index of 0.846.

In the case of `O=C(Nc1ccc(Oc2ccc(OC(F)(F)F)cc2)cc1)C1CC1`, the viability index was 0.693.

The compound `C=CCSc1nnc2c(n1)[nH]c1ccc(OCC)cc12` showed a viability index of 0.656.

As to `COc1ccc2sc(Nc3nc(-c4ccccn4)cs3)nc2c1`, the viability index stood at 0.876.

`CCOC(=O)c1cnc2c(OC)cccc2c1Nc1ccc(C(C)=O)cc1`: the viability index worked out at 1.27.

The compound `Cc1cc2nc(NC(=N)N)nc(C)c2cc1C` displayed a viability index of 0.718.

In the case of `N=c1c2c(n(Cc3ccccc3)c3c1CCC3)CCC2`, the viability index was found to be 0.87.

In turn, `NC12CC3CC(C1)CC(SSC14CC5CC(CC(N)(C5)C1)C4)(C3)C2` came in with a viability index of 0.11.

Consider `CN(C)CCCNc1cc(-c2ccccc2)nc2ccccc12`, for which the viability index was found to be 0.913.

Compound `c1ccc(CNc2nc(-c3ccccn3)nnc2-c2ccccc2)cc1` showed a viability index of 0.374.

For the compound `CC(=O)N(C1=C(N2CCCCC2)C(=O)c2ccccc2C1=O)c1ccc(F)c(F)c1`, the viability index came to 0.837.

Regarding `CCOc1ccccc1NC(=O)Cn1c(=O)n(Cc2ccccc2)c(=O)c2c(C)c(C(=O)N(C)C)sc21`, the viability index amounted to 0.83.

`O=[N+]([O-])c1cccc(Cl)c1N1CCN(S(=O)(=O)Cc2ccccc2)CC1` yielded a viability index of 1.

`Cc1oc2c(c1C(=O)NCc1cccnc1)C(=O)c1ccccc1C2=O`: the viability index is 0.231.

For the compound `COc1cc2c(cc1OC)C(COc1ccc(F)cc1)N(C(=O)c1ccc(OC(C)C)cc1)CC2` (stereo unspecified), the viability index is 0.66.

The compound `COc1ccc(NC(=O)C2c3ccccc3C(=O)N(CC(C)C)C2c2cccs2)cc1Cl` (stereo unspecified) gave a viability index of 0.104.

`CN(C)CCCNc1c2ccccc2nc2ccccc12` returned a viability index of 0.0224.

Turning to `O=S(=O)(c1ccc(Cl)cc1)N1CCN(C(=S)NCc2ccco2)CC1`, the viability index was determined as 0.959.

For `Cc1ccc2ccc3ccc(C)nc3c2n1`, the viability index was 0.0302.

With `COC(OC)C(C)=NNC(N)=S`, the viability index worked out at 0.112.

In the case of `O=C(C[n+]1cc(-c2ccc(F)cc2)n2c1CCC2)Nc1ccc(Cl)cc1`, the viability index came out at 1.44.

Turning to `O=[N+]([O-])c1ccc(S(=O)(=O)N2CCN(C(=S)NCc3ccccc3)CC2)cc1`, the viability index was determined as 0.163.

As to `CC1CC(N(C(=O)c2ccc(Cl)cc2Cl)c2ccccc2)c2ccccc2N1C(=O)c1ccc(Cl)cc1` (stereo unspecified), the viability index worked out at 0.723.

Take `CCN(CC)c1ccc(N=Cc2ccc(Sc3nc4ccccc4s3)o2)cc1`: the viability index was 1.17.

Compound `COC(=O)c1ccc(C=NNc2cc(C)nc3ccc(OC)cc23)cc1` yielded a viability index of 0.0573.

The compound `CCOC(=O)C1CCN(C(=O)c2c(C)oc3c2C(=O)c2ccccc2C3=O)CC1` registered a viability index of 0.0992.

`CCOC(=O)c1ccc2nc3c(nc2c1)C(=O)c1ccccc1C3=O` showed a viability index of 0.359.

In turn, `COc1cc2nc(Nc3ccc(F)cc3)nc(N)c2cc1OC` yielded a viability index of 0.787.

`CCCOC(=O)C1=C(C)NC2=C(C(=O)CC(c3ccc(OC)c(OC)c3)C2)C1c1cccc(Br)c1` (stereo unspecified) displayed a viability index of 0.83.

`Cc1c(CN2CCC(N3CCC(C(=O)NC4CC4)CC3)CC2)[nH]c2c(Cl)cccc12` registered a viability index of 0.865.

In turn, `O=[N+]([O-])c1cc([N+](=O)[O-])c2cccnc2c1Nc1cccc2cccnc12` returned a viability index of 0.209.

The compound `O=C(Cc1ccc(Cl)cc1)NNS(=O)(=O)c1ccc([N+](=O)[O-])cc1` came in with a viability index of 0.939.

Compound `COc1cc(Nc2cncc(-c3ccc(C(N)=O)cc3)n2)cc(OC)c1OC` came in with a viability index of 0.0179.

As for `O=C(Nc1ccc(-c2nc3ccccc3[nH]2)cc1)c1ccc(-c2ccc(Cl)cc2)o1`, the viability index came to 0.725.

For `Cc1c(Cl)cccc1NC(=O)CCC(=O)NNC(=O)c1ccccc1`, the viability index stood at 0.9.

`CC(=O)N(C1=C(N2CCCC2)C(=O)c2ccccc2C1=O)c1ccc(I)cc1` returned a viability index of 0.879.

In turn, `O=c1c(=Cc2ccc(-c3ccc([N+](=O)[O-])cc3Cl)o2)sc2nc3ccccc3n12` displayed a viability index of 0.699.

In turn, `CCOC(=O)c1ccc(N(C(=O)Cc2c[nH]c3ccccc23)C(C(=O)NC2CCCCC2)c2cccnc2)cc1` (stereo unspecified) came in with a viability index of 0.513.

Consider `CC(=O)N(C1=C(N2CCOCC2)C(=O)c2ccccc2C1=O)c1ccc(C(C)C)c(C)c1`, for which the viability index turned out to be 0.509.

The compound `Cc1nc2ncccn2c1-c1csc(Nc2ccccn2)n1` gave a viability index of 1.06.

Take `CCOc1ccccc1C1C(C#N)=C(SCC(=O)Nc2ccc(Cl)cc2)NC(C)=C1C(=O)Nc1ccccc1` (stereo unspecified): the viability index is 0.5.

Turning to `CC(=O)N(C1=C(N(C)C)C(=O)c2ccccc2C1=O)c1ccc(F)cc1`, the viability index was 0.0453.

Regarding `CCCn1c(=N)c(C(=O)NC2CCCCC2)cc2c(=O)n3cccc(C)c3nc21`, the viability index came out at 1.15.

Compound `COc1ccccc1/C=C/CN1CCN(c2ccccn2)CC1` registered a viability index of 1.15.

As to `CCCCCc1ccc(OCCCC[n+]2cccc(C)c2C)c(CCCCC)c1`, the viability index came out at 0.521.

Take `COc1cccc(CNC(=O)Cn2ncc3c(=O)oc4ccc(C)cc4c32)c1`: the viability index came out at 0.843.

`Cc1cccc(-c2nc3cc(NC(=S)NC(=O)c4ccc(Cl)cc4)ccc3o2)c1` displayed a viability index of 0.808.

`C=CC[n+]1cccc2c3ccccc3ccc21` yielded a viability index of 0.706.

`CCCCOc1ccc(N(C(C)=O)C2=C(N3CCCCC3)C(=O)c3ccccc3C2=O)cc1` displayed a viability index of 0.301.

Consider `CC(=O)Nc1nc(C)c(-c2csc(Nc3ccc(C)cc3)n2)s1`, for which the viability index was determined as 0.351.

Consider `COc1cc(OC)c(NC(=O)C2c3ccccc3C(=O)N(CC(C)C)C2c2cccs2)cc1Cl` (stereo unspecified), for which the viability index came out at 0.0683.

Compound `Cc1ccc(CN2C(=O)C(O)(CC(=O)c3ccccc3)c3ccccc32)cc1` (stereo unspecified) gave a viability index of 0.914.

As to `CC(=NNC(=O)c1ccc(C)cc1)c1ccccn1`, the viability index worked out at 0.294.

For `CNC(=O)c1nn(C)c2c1CC(NCC1CCCCC1)CC2` (stereo unspecified), the viability index was 0.702.

The compound `Cc1cc(C)cc(NC2=C(N)C(=O)c3ccccc3C2=O)c1` showed a viability index of 0.707.

Compound `COc1ccc(C=NNc2cc(C)nc3ccccc23)cc1` registered a viability index of 0.946.

As for `O=[N+]([O-])c1ccc2nc(NC3CCCCC3)c(NC3CCCCC3)nc2c1`, the viability index was determined as 0.86.

With `O=C(C1CCN(c2nnnn2-c2ccccc2)CC1)N1CCc2ccccc2C1`, the viability index stood at 0.826.

As to `CC(=O)N(C1=C(N2CCCC2)C(=O)c2ccccc2C1=O)c1cccc(F)c1`, the viability index turned out to be 1.

Compound `COc1cc(C(=O)Nc2nnc(-c3ccccc3)o2)cc(OC)c1OC` displayed a viability index of 0.81.

In turn, `CCOC(=O)C1=C(C)N=c2sc(=Cc3cccc(OCc4cccc5ccccc45)c3)c(=O)n2C1c1ccc(OC)cc1OC` (stereo unspecified) returned a viability index of 0.924.

Compound `CC(=O)N(C1=C(N2CCC(C)CC2)C(=O)c2ccccc2C1=O)c1cccc(F)c1` registered a viability index of 0.892.

In turn, `CC(=O)N(C1=C(N(C)C)C(=O)c2ccccc2C1=O)c1ccc(F)c(F)c1` displayed a viability index of 0.0288.

Turning to `Cc1nc2c(C)cccc2c(O)c1CC=C(Cl)Cl`, the viability index came to 0.759.

The compound `Cc1cc(N2CCC(C)CC2)nc2ccc(NC(=O)c3ccc([N+](=O)[O-])o3)cc12` returned a viability index of 0.12.

`COc1ccccc1NC1=CC(=NS(=O)(=O)c2ccccc2)c2ccccc2C1=O` gave a viability index of 0.247.

`CC(C)c1ccc2c(c1)c1c3c([n+](C)ccn32)CCC1`: the viability index was 1.22.

As for `Cc1cc(N2CCCCC2)nc2ccc(NC(=O)c3cccc([N+](=O)[O-])c3)cc12`, the viability index was determined as 0.787.

`Oc1cccc(Nc2nc(NCc3ccco3)c3ccccc3n2)c1` displayed a viability index of 0.595.

Compound `Cc1cc(N2CCN(C)CC2)nc2ccc(NC(=O)c3ccc(Br)o3)cc12` showed a viability index of 0.924.

`Cc1n(C)c2ccccc2[n+]1CC(=O)c1ccccc1` displayed a viability index of 0.785.

For `COc1cccc(C(=O)NC(c2ccc(Cl)cc2)c2cc(Cl)c3cccnc3c2O)c1` (stereo unspecified), the viability index worked out at 0.523.

`CCCOC(=O)C1=C(C)NC2=C(C(=O)CC(c3ccc(OC)c(OC)c3)C2)C1c1ccc([N+](=O)[O-])cc1` (stereo unspecified) came in with a viability index of 0.514.

With `CCOC(=O)C1=C(C)NC2=C(C(=O)C(C(=O)OCC)C(c3ccc(OC)cc3)C2)C1c1ccc(OC)c(OC)c1` (stereo unspecified), the viability index stood at 0.683.

Compound `CCCNC1=C(N(C(C)=O)c2ccc(C)cc2)C(=O)c2ccccc2C1=O` showed a viability index of 0.0531.

Consider `COc1ccccc1NC1=CC(=NS(=O)(=O)c2cccs2)c2ccccc2C1=O`, for which the viability index came out at 0.0154.

As to `COc1cccc2c1OCC(CN1CCC(C(=O)Nc3ccc(-n4cccn4)cc3)CC1)=C2`, the viability index is 1.03.
